Hit rate of the full screen: of about 310,000 compounds, about 2,200 (0.71%) showed an effect of 50% or more. The effect is printed as a negative number. Many of the other results were omitted from the sample, so strong results are more common in it than they were.
Target: human ether-à-go-go-related gene (hERG) potassium channel (human, UniProt Q12809)
Experiment: primary screen, population patch clamp on CHO cells stably expressing hERG; higher = less effect of the substance

human ether-à-go-go-related gene (hERG) potassium channel, sequence (Q12809 whole entry, looked up): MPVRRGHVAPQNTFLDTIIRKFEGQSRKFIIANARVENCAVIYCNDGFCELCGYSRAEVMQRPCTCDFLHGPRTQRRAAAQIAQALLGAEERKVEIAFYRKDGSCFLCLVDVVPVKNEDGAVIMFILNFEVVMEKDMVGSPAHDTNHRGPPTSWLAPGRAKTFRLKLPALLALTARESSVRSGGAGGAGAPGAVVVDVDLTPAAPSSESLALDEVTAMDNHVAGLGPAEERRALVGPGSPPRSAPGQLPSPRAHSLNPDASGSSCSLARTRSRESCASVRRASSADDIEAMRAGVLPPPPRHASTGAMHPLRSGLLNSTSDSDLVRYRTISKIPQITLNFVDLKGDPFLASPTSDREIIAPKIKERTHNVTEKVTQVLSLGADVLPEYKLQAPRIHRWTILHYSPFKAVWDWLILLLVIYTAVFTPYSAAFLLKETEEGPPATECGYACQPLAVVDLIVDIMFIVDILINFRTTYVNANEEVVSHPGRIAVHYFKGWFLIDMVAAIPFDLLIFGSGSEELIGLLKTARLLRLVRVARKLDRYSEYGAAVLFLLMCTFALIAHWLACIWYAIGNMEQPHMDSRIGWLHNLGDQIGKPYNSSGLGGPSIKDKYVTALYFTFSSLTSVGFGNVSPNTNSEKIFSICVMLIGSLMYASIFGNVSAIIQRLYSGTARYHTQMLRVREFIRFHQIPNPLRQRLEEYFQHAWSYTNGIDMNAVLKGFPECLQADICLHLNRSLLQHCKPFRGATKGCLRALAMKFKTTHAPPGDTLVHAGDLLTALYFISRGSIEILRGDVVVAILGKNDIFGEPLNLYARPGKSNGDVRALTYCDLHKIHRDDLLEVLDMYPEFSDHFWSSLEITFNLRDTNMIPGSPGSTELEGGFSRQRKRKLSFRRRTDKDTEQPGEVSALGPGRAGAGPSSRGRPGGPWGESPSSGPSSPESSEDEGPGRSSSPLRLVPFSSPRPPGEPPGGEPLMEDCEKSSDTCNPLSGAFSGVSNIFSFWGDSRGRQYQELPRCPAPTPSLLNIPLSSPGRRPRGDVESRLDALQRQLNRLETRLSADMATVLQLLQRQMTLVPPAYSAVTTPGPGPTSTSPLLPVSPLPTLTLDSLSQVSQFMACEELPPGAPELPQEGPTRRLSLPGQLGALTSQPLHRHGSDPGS

Point of comparison: Cc1ccc(OCC(=O)Nc2ccc3c(c2)nc(CCN2CCN(C)CC2)n3C)cc1, “hERG current change (%, negative = inhibition) at 1uM” value -5.14%. Against it:
- COc1cccc(C2=CC(c3cc(OC)ccc3OC)n3nnnc3N2)c1 (stereo not shown) — higher, 15.2%
- O=C(CN(C(=O)c1csnn1)c1ccc(F)cc1)NCc1ccc(F)cc1 — higher, 3.44%
- CC(=O)Nc1cc2c(cc1NC(=O)c1cnccn1)OCCO2 — higher, 19.8%
- CCOC(=O)c1sc(NC(=S)NC(=O)c2cccc(Cl)c2)c(C(=O)OCC)c1C — higher, 1.03%
- COc1ccc(S(=O)(=O)Nc2ccccc2OC)cc1NC(=O)c1cc2ccccc2oc1=O — higher, -4.91%
- CCCCC(O)(CCN1CCOCC1)c1ccc(Cl)cc1.Cl (stereo not shown) — lower, -51.3%
- CCCOc1ccc(C(O)(CCC)CCN2CCCCC2)cc1 (stereo not shown) — lower, -25.4%
- CCCCCC(O)(CCN1CCCCC1)c1ccc(OCC)cc1.Cl (stereo not shown) — lower, -82%
- CCCCOc1ccc(C(O)(CCC)CCN2CCOCC2)cc1 (stereo not shown) — lower, -11%
- CCC(O)(CCN1CCCCC1)c1ccccc1 (stereo not shown) — higher, 3.27%
- CCCC(O)(CCN1CCOCC1)c1ccc(Cl)cc1 (stereo not shown) — higher, 6.26%
- CCCCCCC(O)(CCN1CCCCC1)c1ccccc1.Cl (stereo not shown) — lower, -17.1%
- CCCCCC(O)(CCN1CCCCC1)c1ccccc1.Cl (stereo not shown) — lower, -84.7%
- CCCC(O)(CCN1CCOCC1)c1ccc(Br)cc1.Cl (stereo not shown) — higher, 7.3%
- O=C1C=C(N2CCCCC2)C2(CCCCC2)O1 — higher, 10.8%
- Nc1nc(NCc2ccco2)nc(Nc2cccc(F)c2)c1[N+](=O)[O-] — higher, 18.1%
- O=C(NCCc1ccccc1)c1ccc(Cl)nc1 — higher, 18%
- COC(=O)c1ccc(CSc2nnc(Nc3cccc(OC)c3)s2)o1 — higher, 10.7%
- COCCCC1CCN(C(=O)C2CCC(=O)N(CC3CCCCC3)C2)CC1 (stereo not shown) — higher, 2.85%
- COc1ccc(OCC(O)CN2CCNCC2)cc1.Cl (stereo not shown) — higher, 14.6%
- Fc1cccc(NC(=S)NNc2ccccc2)c1 — higher, 10.7%
- Cc1ccc2cc(CN(CC3CCCO3)C(=S)Nc3ccccc3)c(=O)[nH]c2c1C (stereo not shown) — higher, 13.3%
- CCOC(=O)c1[nH]ncc1CN1CCCC(C(=O)c2cc(Cl)ccc2OC)C1 (stereo not shown) — lower, -29.9%
- O=C(NCCc1ccc2c(c1)OCCO2)c1cc2ccccc2o1 — lower, -16.6%
- CN(C)S(=O)(=O)N1CCC(Oc2cccc(C(=O)NC3CCCCC3)c2)CC1 — higher, 2.87%
- CCOC(=O)C(C)(C)Sc1nc2c(cnn2-c2ccc(Cl)cc2)c(=O)[nH]1 — higher, 4.97%
- CCN1CCCC(OC(=O)Nc2ccccc2)C1 (stereo not shown) — higher, 6.59%
- Cl.O=C(OC1CCN(CCCl)CC1)C(c1ccccc1)c1ccccc1 — higher, 15.9%
- CCN1CCCC(OC(=O)C(c2ccccc2)c2ccccc2)C1.Cl (stereo not shown) — lower, -53%
- Cc1cccc(OCC(=O)Nc2ccc3c(c2)nc(CCN2CCN(C)CC2)n3C)c1 — lower, -6.31%
- Cc1cccc(OCC(=O)Nc2ccc3c(c2)nc(CCN2CCCCC2)n3C)c1 — lower, -58.3%
- CN1CCN(CCc2nc3cc(NC(=O)COc4ccc(Cl)cc4)ccc3n2C)CC1 — lower, -7.52%
- Cn1c(CCN2CCCCC2)nc2cc(NC(=O)COc3ccccc3)ccc21 — lower, -51.9%
- CCN1CCN(CCc2nc3cc(NC(=O)COc4ccccc4)ccc3n2C)CC1 — higher, 0.262%
- COc1ccc(OCC(=O)Nc2ccc3c(c2)nc(CCN2CCCCC2)n3C)cc1 — lower, -31.3%
- CCN1CCN(CCc2nc3cc(NC(=O)COc4ccc(Cl)cc4)ccc3n2C)CC1 — lower, -26.8%
- Cn1c(CCN2CCCCC2)nc2cc(NC(=O)COc3ccc(Cl)cc3)ccc21 — lower, -89.6%
- Cc1ccc(OCC(=O)Nc2ccc3c(c2)nc(CCN2CCCCC2)n3C)cc1 — lower, -60%
- CN1CCN(CCc2nc3cc(NC(=O)COc4ccccc4)ccc3n2C)CC1 — lower, -13.2%
- Cc1cccc(OCC(=O)Nc2ccc3c(c2)nc(CN2CCCCC2)n3C)c1.Cl — higher, -3.37%
- COC(=O)C1=C(c2ccc(-c3ccccc3)c(F)c2)C[C@@H]2CC[C@H]1N2C(=O)NCCc1ccccc1 — higher, 15.4%
- CCOC(=O)C(=CNNc1c(C)csc1C(=O)OC)C(=O)OCC — higher, 16.7%
- COc1ccc(CCNC(=O)CN2C(=O)NC(Cc3c[nH]c4ccccc34)C2=O)cc1 (stereo not shown) — higher, 9.58%
- Cc1cc(OCC(=O)NC(Cc2c[nH]c3ccc(O)cc23)C(=O)O)c2c(C)c(C)c(=O)oc2c1 (stereo not shown) — higher, 14.5%
- CC(C)n1c(N)c(C#N)c2ccc([N+](=O)[O-])cc2c1=O — lower, -6.91%
- CCN(CC)CCNCc1cc(Br)ccc1OCC(=O)NCc1ccccc1.Cl — lower, -54.6%
- CCCNCc1cc(Br)ccc1OCC(=O)NCCc1ccccc1 — lower, -10.7%
- O=C(COc1ccc(Br)cc1CNC1CCCCC1)NCCc1ccccc1 — lower, -59%
- Cl.O=C(COc1ccc(Br)cc1CNCCc1ccccc1)NCc1ccccc1 — lower, -11.5%
- CCN(CC)CCNCc1ccc(Br)cc1OCC(=O)NCc1ccccc1.Cl — lower, -7.7%
- Cl.O=C(COc1ccc(Br)cc1CNC1CCCC1)Nc1ccccc1 — lower, -28.2%
- O=c1c2c(-c3cccs3)csc2ncn1-c1ccc(Br)cc1 — higher, -2.84%
- CCCNC(=O)N1[C@H]2CC[C@@H]1C(C(=O)OC)=C(c1ccc3ccccc3c1)C2 — higher, 4.04%
- COc1ccc(Cc2n[nH]c(=S)n2NC(=O)Nc2ccc(Cl)c(Cl)c2)cc1 — higher, 10.2%
- Cc1ccc2c(c1)CC1(CN2C)C(=O)NC(=O)N(C(C)C)C1=O (stereo not shown) — higher, 19.3%
- C/C(=N\Nc1nc2ccccc2[nH]1)c1ccccn1 — lower, -55.5%
- C/C(=N\Nc1nc2ccccc2[nH]1)c1cccs1 — higher, -0.576%
- C/C(=N\Nc1nc2ccccc2[nH]1)c1ccc(C)o1 — higher, 8.2%
- CC1CCCCC1NC(=O)CCNS(=O)(=O)c1ccc(Cl)cc1 (stereo not shown) — higher, 7.29%
- O=C(C1CCC(CNS(=O)(=O)c2cccc3cccnc23)CC1)N1CCc2ccccc21 (stereo not shown) — higher, 1.06%
- C=Cc1ccc2c(c1)OCCOCCOCCOCCOCCO2 — lower, -70.2%
- c1ccc2c(c1)OCCOCCOCCOCCOCCOc1ccccc1OCCOCCOCCO2 — lower, -8.98%
- Brc1ccc2c(c1)OCCOCCOCCOCCOCCO2 — lower, -78.6%
- Brc1cc2c(cc1Br)OCCOCCOCCO2 — higher, 5.78%
- Brc1cc2c(cc1Br)OCCOCCOCCOCCO2 — lower, -38.2%
- Brc1ccc2c(c1)OCCOCCOc1cc(Br)ccc1OCCOCCOCCO2 — lower, -6.77%
- O=C(O)/C=C/c1ccc2c(c1)OCCO2 — higher, 6.97%
- Cl.Nc1ccc2c(c1)OCCOCCOCCOCCOCCO2 — lower, -12.2%
- Brc1ccc2c(c1)OCCOCCOCCOCCOCCOCCO2 — lower, -60%
- CCNC(=S)N1CCc2ccccc2C1 — higher, 9.59%
- CCOc1ccc(C(=O)n2cnnc2N)cc1 — higher, 16.9%
- Cc1nc(SC2CCOC2=O)c2c(C)c(C)sc2n1 (stereo not shown) — higher, 4.94%
- Cc1cccc(NC(=O)C2CCN(S(=O)(=O)c3cccs3)CC2)n1 — higher, 2.08%
- Cc1ccc(-n2c(C)nnc2SCC(=O)N2CCc3ccccc3C2)cc1 — lower, -19.6%
- Cc1ccc(N(C(=O)c2ccccn2)C2(C(=O)NC3CCCC3)CCCCC2)cc1 — higher, 16.9%
- CC(=O)O.CN(C)Cc1cn(CCC(=O)O)c2ccccc12 — higher, 10.9%
- CCOC(=O)C1CCCN(CCC(=O)Nc2cc(C)ccc2C)C1.Cl (stereo not shown) — lower, -8.02%
- COc1ccc(-n2c(SCC(=O)NCC3CCCO3)nc3n[nH]c(C)c3c2=N)cc1 (stereo not shown) — higher, 7.29%
- O=C(COc1ccc(Cl)cc1Cl)Nc1nc2n(n1)C(c1ccccc1)CC(=O)N2 (stereo not shown) — higher, 1.52%
- CCc1nnc(NC(=O)c2cc(S(=O)(=O)N3CCCCC3)ccc2C)s1 — higher, 1.93%
- CCn1c2ccccc2c2cc(NC(=O)CSc3nnc(-c4cccc(Cl)c4)o3)ccc21 — higher, 9.78%
- CN(C)CCN(Cc1ccco1)C(=O)c1oc2ccccc2c1NC(=O)COc1ccccc1 — lower, -79.3%
- COc1ccc(OCC(=O)Nc2c(C(=O)N(CCN(C)C)Cc3ccco3)oc3ccccc23)cc1 — lower, -82.2%
- CCCN1CCN(C(=O)c2oc3ccccc3c2NC(=O)COc2ccc(OC)cc2)CC1 — lower, -46.3%
- Cc1c(C(=O)NCc2ccco2)oc2ccccc12 — higher, 9.16%
- Cc1c(C(=O)OCC(=O)NCc2ccco2)oc2ccccc12 — higher, 10.1%
- Cc1ccccc1C(=O)Nc1c(C(=O)N(CCN(C)C)Cc2ccco2)oc2ccccc12 — lower, -81.1%
- COc1ccc(OCC(=O)Nc2c(C(=O)N3CCN(C)CC3)oc3ccccc23)cc1 — lower, -15%
- COc1ccccc1C(=O)Nc1c(C(=O)N(CCN(C)C)Cc2ccco2)oc2ccccc12 — lower, -27.4%
- O=C(COc1ccccc1)Nc1ccccc1C(=O)NCc1ccco1 — higher, 6.35%
